# PubChem BioAssay AID620 (Sanford-Burnham Center for Chemical Genomics, 2007)
# Hit rate of the full screen: of about 87,000 compounds, about 360 (0.41%) were called active. Rule as the data show it: active = cytotoxicity above about 50%; inactive = the rest. This excerpt belongs to a sample that is enriched for actives.
# Assay: cytotoxicity in HT1080 fibrosarcoma cells, cell-based, fluorescence readout (AID 620);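 also: cells exposed to compound overnight then 4 h with Alamar Blue; 0% = vehicle DMSO and 100% = killing control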
# Conditions: HT1080 viability, at 10 µM, active compounds read high
row,Compound,cytotoxicity
1,Cn1c(=O)c2c(nc(SCCN3CCOCC3)n2Cc2ccc(Cl)cc2)n(C)c1=O,-7% (inactive)
2,CC(C)Oc1ccccc1C1CC(=O)Nc2cc3c(cc21)OCCO3 (stereo unspecified),70.5% (active)
3,CCN(CC)c1ccc(NC(=O)c2cc(OC)cc(OC)c2)c(C)c1,59.7% (active)
4,CCCS(=O)(=O)C(=C(Nc1ccc(OC)cc1)Nc1ccc(OC)cc1)S(=O)(=O)CCC,7.4% (inactive)
5,COc1ccc(S(=O)(=O)N2c3cc(Cl)ccc3Oc3nc4ccccc4nc32)cc1,70.2% (active)
6,FC(F)(F)c1cc(-c2ccco2)nc(-n2nnc3ccccc32)n1,-10.9% (inactive)
7,O=C(COc1ccccc1)NCC(c1cccs1)N1CCOCC1 (stereo unspecified),-8.1% (inactive)
8,COc1ccc2cc(-c3nc4ccccc4n3C)c(=O)oc2c1,-1.5% (inactive)
9,CCn1c(CSc2nc3ccccc3n2C)nc2ccccc21,27.6% (inactive)
10,CC1CCCCC1NC(=O)CSc1nncs1 (stereo unspecified),-0.9% (inactive)
11,CCCNC(=O)C1CN(S(=O)(=O)c2ccccc2)CCN1S(=O)(=O)c1ccccc1 (stereo unspecified),3.1% (inactive)
12,CCc1cn([C@H]2C[C@H](O)[C@@H](CO)O2)c(=O)[nH]c1=O,-0.3% (inactive)
13,COc1cc(/C=N/Nc2nc3ccccc3o2)cc(OC)c1O,17.8% (inactive)
14,CCCOc1ccc2ccccc2c1/C=N/n1c(C)nnc1-n1nc(C)cc1C,61.6% (active)
15,O=C(CSc1nnc(-c2ccccn2)n1Cc1ccccc1)Nc1ccc2c(c1)OCO2,3.3% (inactive)
16,Cc1nnc(Sc2nc(Sc3nnc(C)s3)nc(N3CCN(C)CC3)n2)s1,59.7% (active)
17,Cc1cc(C(=O)CSc2nnnn2C)c(C)n1-c1ccc2c(c1)OCCO2,13.4% (inactive)
18,CCc1cc(=O)oc2cc(OCC(=O)N(CC)CC)c(Cl)cc12,2.2% (inactive)
19,CC(C(=O)N=c1sc2ccccc2n1C)N1C(=O)C2CC=CCC2C1=O (stereo unspecified),-11% (inactive)
20,COc1ccc(C2=NOC(C(=O)NCc3ccc(F)cc3)C2)cc1OC (stereo unspecified),57.2% (active)
21,O=C(C1c2ccccc2Oc2ccccc21)N1CCN(c2ccc(Cl)cc2)CC1,-1.1% (inactive)
22,CC(C)C1N=C2c3ccccc3N=C(SCc3cc(=O)n4ccccc4n3)N2C1=O (stereo unspecified),2.9% (inactive)
23,COc1cc(CNc2ccc3c(c2)CCC3)cc(OC)c1O,-2.4% (inactive)

row,Compound,cytotoxicity
1,COc1ccc2c(c1)C(C1=C(O)CC(C)(C)CC1=O)C1=C(CC(C)(C)CC1=O)O2 (stereo unspecified),10.3% (inactive)
2,Cc1cc(C(=O)COc2cccc(-n3cnnn3)c2)c(C)n1-c1ccccc1,27% (inactive)
3,COc1ccc(C2C(C(C)=O)=C(O)C(=O)N2C)c(OC)c1 (stereo unspecified),5.8% (inactive)
4,N#CC1C(C#N)N2CCCN2C1c1ccc(Cl)cc1 (stereo unspecified),-17.9% (inactive)
5,COc1ccc(Cl)cc1NS(=O)(=O)c1ccc(S(=O)(=O)N2CCCC2)cc1,-1.1% (inactive)
6,COc1ccc(-c2nc3ccccc3s2)cc1O,-4% (inactive)
7,Cc1c(NC(=O)CSc2nc3ccccc3n2C)c(=O)n(-c2ccccc2)n1C,2.7% (inactive)
8,CCCn1c(=O)c2ccccc2n2c(SCC(=O)c3cc(C)n(CC4CCCO4)c3C)nnc12 (stereo unspecified),6.6% (inactive)
9,CCOC(=O)C(C)Oc1cccc2c(=O)n(CC(=O)N3CCc4ccccc43)ccc12 (stereo unspecified),4.2% (inactive)
10,CN(C)CCCNC(=O)CC(c1ccccc1)c1ccccc1O (stereo unspecified),5.3% (inactive)
11,COCCCNC(=O)Cn1cc2c(n1)CCC(C)C2 (stereo unspecified),-3.5% (inactive)
12,CCc1c(C)sc(NC(=O)C2CCCO2)c1C#N (stereo unspecified),0.6% (inactive)
13,CCOC(=O)C1=C(C)NC(SCC(=O)O)=C(C#N)C1c1ccco1 (stereo unspecified),-8% (inactive)
14,O=C(c1cc2ccccc2oc1=O)N(Cc1cccs1)C1CCS(=O)(=O)C1 (stereo unspecified),3.4% (inactive)
15,Cc1cccc(-n2nnnc2SCC(=O)NCCN2C(=O)CSC2=O)c1,-3.3% (inactive)
16,CCCCNC(=O)c1cc2c(=O)n3cccc(C)c3nc2n(Cc2ccncc2)c1=N,54.1% (active)
17,Cc1nn2c(-c3ccc(Cl)cc3Cl)nnc2s1,7.1% (inactive)
18,COc1ccc(S(=O)(=O)N2CCN(S(=O)(=O)c3ccc4c(c3)OCCO4)CC2)cc1,2.3% (inactive)
19,Cc1cc(NC(=O)C2CC(=O)OC2c2ccccc2)no1 (stereo unspecified),10.6% (inactive)
20,CCCOCCOC(=O)c1[nH]c2c(c1C)C(=O)CC(c1cc(OC)ccc1OC)C2 (stereo unspecified),1.3% (inactive)
21,CN1C(=O)c2ccc(S(=O)(=O)c3ccc(C(=O)O)cc3)cc2C1=O,3.3% (inactive)
22,CCOC(=O)c1[nH]c2c(c1C)C(=O)CC(c1ccco1)C2 (stereo unspecified),66% (active)
23,O=C1CC(c2ccccc2)CC(O)=C1C=NCCCO (stereo unspecified),4.4% (inactive)
